Screening results: PubChem, National Center for Advancing Translational Sciences (NCATS)
Sampled rows, rich in hits. Any-hit rate of the full collection: about 2.4%.
Pol iota inh: qHTS for Inhibitors of Polymerase Iota | AID 588590, 2011 | DNA polymerase iota (Homo sapiens), Q9UNA4 | Potency, µM (series often up to 115 µM), without a hit: at the highest dose activity, negative = inhibition, usual class: inhibitors | Pol iota fluorescent replication assay, 10 min | 1% of 390,000 active; also: potency is read from the fitted curve at half-maximal effect
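Fluorescent replication assay read twice, at 0 min and 10 min after adding 50 nM (final) substrate. Enzyme (10 nM) and compounds were first incubated 15 min at room temperature; enzyme-free buffer wells were negative controls.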
Pol kappa inh-1: qHTS for Inhibitors of Polymerase Kappa | Potency, µM (titrated, usually from 107 µM), for inactives: at the top dose activity, negative = inhibition, usual class: inhibitors | DNA polymerase kappa (Homo sapiens), Q9UBT6 | AID 588579, 2011 | 0.53% of 400,000 active | purified Pol kappa, fluorescent DNA synthesis assay, 10 min; also: potency is read from the fitted curve at half-maximal effect; % is scaled to controls: 0 for no effect and ±100 for the full control effect
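50 nM final substrate added after 15 min RT preincubation of 10 nM Pol kappa with compound; fluorescence read at 0 and 10 min.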
GLS inhibitor: qHTS for Inhibitors of Glutaminase (GLS) | 0.21% of 410,000 active | Potency, µM (highest dose often 45.5 µM), without a hit: top-dose activity change, negative = inhibition, most hits filed as inhibitors | GLS enzymatic activity, qHTS titration | Glutaminase kidney isoform, mitochondrial (Homo sapiens), O94925; also: potency is read from the fitted curve at half-maximal effect; % is scaled to controls: 0 for no effect and ±100 for the full control effect
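hKGA in 45 mM KH2PO4 (pH 8.2), 0.02% Tween-20 with compound, then 1mM L-Glutamine (stock as added) plus glutamate oxidase/HRP/Amplex red coupling mix. Fluorescence read initially and after 30 min at RT; signal change reflects glutamate formation.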
Pol eta inh-1: qHTS for Inhibitors of Polymerase Eta. recombinant Pol eta, fluorescent DNA replication assay. Potency, µM (top dose mostly 114 µM), for the others: top-dose activity change, negative = inhibition, hits mostly inhibitors. AID 588591, 2011. 1.2% of 390,000 active. DNA polymerase eta (Homo sapiens), Q9Y253; also: potency is read from the fitted curve at half-maximal effect; % is scaled to controls: 0 for no effect and ±100 for the full control effect
Target sequence (Q9Y253 whole entry, looked up): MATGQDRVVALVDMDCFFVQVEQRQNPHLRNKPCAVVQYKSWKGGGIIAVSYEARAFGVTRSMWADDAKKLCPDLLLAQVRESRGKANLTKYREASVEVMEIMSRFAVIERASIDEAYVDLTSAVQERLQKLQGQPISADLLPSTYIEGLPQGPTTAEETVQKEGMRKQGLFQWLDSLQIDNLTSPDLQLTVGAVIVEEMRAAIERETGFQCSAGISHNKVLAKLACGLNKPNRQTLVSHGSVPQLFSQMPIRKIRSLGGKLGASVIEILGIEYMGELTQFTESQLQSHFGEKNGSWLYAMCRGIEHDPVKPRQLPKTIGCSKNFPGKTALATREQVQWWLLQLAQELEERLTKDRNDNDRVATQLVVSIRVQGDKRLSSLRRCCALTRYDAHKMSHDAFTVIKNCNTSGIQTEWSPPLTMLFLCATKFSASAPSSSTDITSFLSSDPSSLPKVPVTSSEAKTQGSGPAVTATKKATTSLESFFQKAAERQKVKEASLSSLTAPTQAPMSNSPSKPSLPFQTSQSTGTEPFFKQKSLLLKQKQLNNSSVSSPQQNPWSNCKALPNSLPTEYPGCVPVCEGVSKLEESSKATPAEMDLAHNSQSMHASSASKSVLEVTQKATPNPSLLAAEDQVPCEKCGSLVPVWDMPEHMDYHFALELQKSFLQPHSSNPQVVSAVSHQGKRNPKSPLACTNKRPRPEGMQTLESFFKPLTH
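Fluorescent replication assay: 50 nM final substrate added after a 15 min room-temperature compound preincubation with 10 nM enzyme. Signal taken at 0 min and again at 10 min.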
Pol beta inh: qHTS Assay for Inhibitors of DNA Polymerase Beta | Pol beta primer extension/strand displacement, fluorescence kinetic | Potency, µM (highest dose often 114 µM), without a hit: at the top dose activity change, negative = inhibition, actives largely listed as inhibitors | 1.3% of 340,000 active; also: potency is read from the fitted curve at half-maximal effect; % is scaled to controls: 0 for no effect and ±100 for the full control effect
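Enzyme-only controls used 10 nM Pol beta; buffer lacking enzyme served as negative control. Compound preincubated 15 min, then 50 nM substrate added; 0 and 10 min reads at room temperature.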
KAT2A inh: qHTS Assay for Inhibitors of GCN5L2 | GCN5L2 HAT assay, ThioGlo1 CoA-SH fluorescence | Potency, µM (doses to about 58.9 µM), for the others: at the top dose activity change, negative = inhibition, hits mostly inhibitors | Histone acetyltransferase KAT2A (Homo sapiens), Q92830 | 0.21% of 390,000 active | AID 504327, 2011; also: potency is read from the fitted curve at half-maximal effect; % is scaled to controls: 0 for no effect and ±100 for the full control effect
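Free CoA generated was detected with ThioGlo1 (50uM) fluorescence at Ex340nm/Em540nm, read immediately and after 20 min at room temperature. Enzyme, 20 nM in HEPES pH 7.5 buffer, saw compounds 15 min before adding 75uM H3(1-25) peptide and 70uM acetyl-CoA.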
Pol iota confirm: qHTS for Inhibitors of Polymerase Iota: Confirmatory Assay for Cherry-picked Compounds | Potency, µM, hits mostly inhibitors | 77% of 1,500 active | shares compounds with Pol kappa inh-1 | Pol iota primer extension, TAMRA/BHQ fluorescence | AID 720496, 2013; also: potency is read from the fitted curve at half-maximal effect
GALK confirm: Confirmation Assay for Inhibitors of Human Galactokinase (GALK). shares compounds with Pol eta inh-1. AID 2015, 2009. Potency, µM (highest dose often 115 µM), inactives show top-dose activity, negative = inhibition, usual class: inhibitors. purified GALK, Kinase-Glo ATP depletion luminescence. 70% of 150 active
Redox cycling: Confirmatory Assay for Inhibitors of Human Galactokinase (GALK): Phenol-HRP redox assay counterscreen. shares compounds with Pol eta inh-1. Phenol red-HRP H2O2 redox cycling, absorbance 600 nm. Potency, µM (titrated, usually from 115 µM), for inactives: top-dose activity change, negative = H2O2 signal, most hits filed as inhibitors. 40% of 150 active. AID 2035, 2009
HEK293 viability: Secondary Assay for Inhibitors of Human Galactokinase (GALK): HEK-293 Cell Viability Assay; shares compounds with Pol eta inh-1; HEK-293 viability, ATP luminescence (CellTiter-Glo), 24/48 h; Potency, µM (top dose mostly 46.1 µM), for inactives: at the top dose activity change, negative = cytotoxicity, actives largely listed as inhibitors; 10% of 170 active; AID 2547, 2010; also: potency is read from the fitted curve at half-maximal effect; % is scaled to controls: 0 for no effect and ±100 for the full control effect
Pol kappa inh-2: qHTS for Inhibitors of Polymerase Kappa: Confirmatory Assay for Cherry-picked Compounds | shares compounds with Pol eta inh-1 | purified Pol-kappa, fluorescent strand-displacement substrate | Potency, µM, actives largely listed as inhibitors | 76% of 920 active | AID 720501, 2013; also: potency is read from the fitted curve at half-maximal effect
Pol eta inh-2: qHTS for Inhibitors of Polymerase Eta: Confirmatory Assay for Cherry-picked Compounds. shares compounds with Pol eta inh-1. Potency, µM, most hits filed as inhibitors. Pol eta primer extension, TAMRA/BHQ fluorescence, 10 min. AID 720502, 2013. 64% of 2,600 active; also: potency is read from the fitted curve at half-maximal effect
Numbers without * were called inactive; ? = inconclusive; · = no result shown. Calls follow the shape of the dose curve; as a rule, active = well fitted curve in the direction sought with a large enough effect; inconclusive = small, poorly fitted or top-dose-only effect, or another doubt; inactive = no such curve, though single readings can be large; an effect the other way counts as inactive or inconclusive.

SMILES	Pol iota inh	Pol kappa inh-1	GLS inhibitor	Pol eta inh-1	Pol beta inh	KAT2A inh	Pol iota confirm	Pol eta inh-2	others
COc1cc(CN2c3ccc(Br)cc3C(=O)CS2(=O)=O)cc(OC)c1	1.2%	-18.5%	·	·	·	·	·	·
Cc1ccc(CNC(=O)Cn2c(=O)cc(C)c3c(C)nn(-c4cccc(F)c4)c32)cc1	4.6%	0.0%	6.3%	-7.0%	69.8%	-6.6%	·	·
COc1ccc(NC(=O)CN(C)C(=O)c2cc(-c3ccco3)nc3ccccc23)cc1	8.91µM*	44.7µM*	?	2.82µM*	·	20µM*	29.9*	42.6*
Cn1nc(-c2ccc(F)cc2)nc2c(=O)n(C)c(=O)nc1-2	-96.6%	6.8%	·	·	·	·	1.34*	0.849*
O=C1CCCC2=C1C(c1ccc(Cl)cc1)N=C(Nc1nc3ccccc3o1)N2 (stereo not given)	-6.5%	1.1%	·	·	·	·	·	·	HEK293 viability=12.8%
COc1ccc(C(CC(=O)N2CCCCC2)c2c(OC)cc(OC)c3c(-c4ccccc4)cc(=O)oc23)cc1 (stereo not given)	70.8µM*	50.1µM*	?	20µM*	25.1µM*	-13.8%	42.3*	?
COc1ccc(OC)c(/C=C2\Oc3cc(OCC(=O)N4CCC[C@H]4C(=O)O)ccc3C2=O)c1	?	-6.7%	2.8%	-15.9%	-0.6%	?	·	·
COc1cc(OC)c(OC)cc1/C=C1\Oc2cc(OCC(=O)N3Cc4ccccc4C[C@H]3C(=O)O)ccc2C1=O	?	79.4µM*	?	22.4µM*	?	-5.9%	26.7*	21.3*
CCn1nc(-c2ccccc2C)nc2c(=O)n(C)c(=O)nc1-2	-90.4%	1.8%	·	·	·	·	1.19*	3.79*
